Sa growth 42C: S. aureus growth inhibition at 42 and 30 °C, primary screen, LtaS inhibitor project, RN4220, two temperatures. 170,000 compounds, 0.53% hits. relative growth, % (concentration not given with the values). OD600, 20 h, 42 °C; hits give low values;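 active = relative growth at most 50% at the other temperature and 20+ points below 30 °C, or under 10% at both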
S aureus helic: inhibitors of S. aureus replicative helicase, primary screen, biochemical, fluorescence unwinding readout. purified S. aureus helicase, fluorescence unwinding assay. inhibition, % (concentration not given with the values). 120,000 compounds, 0.05% hits; in the data active = inhibition above about 25%, passing the limit was not always enough;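 note: 0% = mean of negative control wells and 100% = mean of positive control wells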
* hit, by the source's call; · = no result shown. This is one part of a sample in which hits are shown more often than they occur.

SMILES	Sa growth 42C	S aureus helic
Cc1noc(C)c1C(=O)Nc1nnc(SCc2ccc(Cl)cc2)s1	4.9*	4.0
CCOC(=O)COC1=C(c2ccccc2)C(=O)c2ccccc2C1=O	5.9*	14.0
OC(CN1CCOCC1)c1ccc2cc[nH]c2c1 (stereo not given)	98.5	-5.0
Cc1cc(NS(=O)(=O)c2ccc(NS(=O)(=O)CC34CCC(CC3=O)C4(C)C)cc2)no1 (stereo not given)	48.6*	-5.0
COc1ccc(NC(=O)COc2cc(=O)n(C)c3ccccc23)cc1OC	81.4	7.0
O=C(CSc1nnc(NC(=O)Nc2ccccc2)s1)Nc1cccc(F)c1	117.9	·
COc1ccc(C)cc1-n1nnnc1SCc1nc2sc3c(c2c(=O)[nH]1)CCC3	81.0	-17.0
N#C/C(=N\Nc1ccc(F)cc1)C(=O)NCC1CCCO1 (stereo not given)	93.3	-15.0
Nc1cccnc1Nc1ccccc1	6.4*	-62.0
CCCn1nc(C(=O)N2CCc3ccccc32)c2ccccc2c1=O	45.6*	-6.0
O=C1S/C(=C/c2ccccc2)C(=O)N1CO	97.7	18.0
Oc1c(C(c2ccncc2)N2CCCC2)ccc2cccnc12 (stereo not given)	66.2	-2.0
NC(=O)CSc1nnc(NC(=O)c2cccs2)s1	112.6	10.0
CCOc1cc(C(=O)NC2=C(C(=O)OC)SCC2)cc(OCC)c1OCC	84.9	8.0
CC(C)CN(CC(C)C)Cn1nc(-c2ccc3c(c2)OCO3)oc1=S	69.6	-11.0
COc1ccccc1CNS(=O)(=O)c1cc(C(=O)Nc2cccc(C(F)(F)F)c2)ccc1F	95.2	·
CCC1Oc2ccccc2N(Cc2ccccc2Cl)C1=O (stereo not given)	98.6	·
O=C(COc1ccc(Cl)cc1)Oc1ccccc1	95.5	10.0
Cc1c(CN(C)C)c2c(n1Cc1ccccc1)C(=O)c1ccc(Br)cc1-2	93.3	14.0
COC(=O)c1ccc(N=Cc2ccc(Br)s2)cc1	87.2	-1.0
COC(Cn1c(=S)[nH]c2ccccc2c1=O)OC	91.3	-9.0
CCN(CC)/N=N/c1[nH]nc2nc(C)cc(C)c12	7.2*	10.0
CC(C)N(CC(=O)c1cccs1)Cc1ccccc1	-1.0*	-10.0
CCc1nnc2sc(-c3ccc(NC(=O)c4cccnc4)cc3)nn12	98.6	-3.0
CCCn1cnc2cc(NCc3ccncc3)ccc21	78.7	10.0
SMILES	Sa growth 42C	S aureus helic
COc1cc(C=C2C(=O)NC(=O)NC2=O)cc(Br)c1OCc1c(C)no[n+]1[O-]	96.4	-12.0
O=C(c1ccc2ncccc2c1)N1CCOCC1	92.3	·
Cc1ccc(S(=O)(=O)c2nc(-c3ccccc3)oc2S(=O)(=O)c2ccc(C)cc2)cc1	92.3	19.0
CCC(=O)Nc1ccc(S(=O)(=O)NC(C)(C)C)cc1	·	12.0
CCC(NC(=O)OC1CCCCC1C)(C(F)(F)F)C(F)(F)F (stereo not given)	93.0	6.0
CCc1ccc(Nc2c3c(nc4ccccc24)CCC3)cc1	6.7*	18.0
CCOC(=O)C1CCN(C(=O)CSc2n[nH]c(-c3ccccc3Cl)n2)CC1	102.6	·
NCCCOc1ccccc1	107.2	-7.0
CC(C)(CNC(=O)Nc1ccc(Cl)c(Cl)c1)N1CCOCC1	-0.6*	12.0
S=C(NCc1ccco1)SCc1cn2ccccc2n1	·	-26.0
NS(=O)(=O)c1ccc(N2C(=O)C3C4C=CC(C4)C3C2=O)cc1 (stereo not given)	·	-27.0
COC(=O)c1ccc(CS(=O)(=O)c2ccc(Br)cc2)o1	98.2	-3.0
CCC[C@@H]1C[C@@H](C(=O)N[C@H]([C@H]2O[C@H](SC)[C@H](O)[C@@H](O)[C@H]2O)[C@H](C)O)N(C)C1	0.0*	·
COc1ccc(Cl)cc1N=C1NC(=O)CC(C(=O)Nc2ccccc2C(F)(F)F)S1 (stereo not given)	78.4	·
CC(C)CS(=O)(=O)c1oc(-c2cccs2)nc1S(=O)(=O)c1ccccc1	23.4*	22.0
Cc1ccc(C)c(C(=O)N2CCC(c3nc4c(nnn4Cc4ccccc4)c(=O)[nH]3)CC2)c1	3.7*	·
Cc1ccc(NC(=O)CSc2nc3ccccc3c(=O)n2CC2COc3ccccc3O2)cc1 (stereo not given)	118.4	8.0
N#CSc1cnc(NC2CCCCC2)s1	5.0*	-2.0
CN1CCC(N(C)Cc2cc(=O)oc3cc4c(cc23)CCC4)CC1	0.3*	-2.0
O=C(/C=C/c1ccc(Br)o1)OCC(=O)N1CCN(S(=O)(=O)c2ccc3ccccc3c2)CC1	101.6	-7.0
c1c(SSc2cn3c(n2)CCC3)nc2n1CCC2	-0.6*	3.0
O=C(c1ccccc1)N1CCCC(c2nc3c(nnn3Cc3ccc(F)cc3F)c(=O)[nH]2)C1 (stereo not given)	91.1	·
COc1cccc2sc(Nc3sc4c(c3C(N)=O)CCCC4)nc12	1.1*	-2.0
COc1ccc(OC)c(NC(=O)CSC2=Nc3ccccc3C3=NC(CC(=O)NCc4ccc5c(c4)OCO5)C(=O)N23)c1 (stereo not given)	61.6	·
CC(C)c1ccc(OC(=O)c2cc(-c3ccc4c(c3)OCCO4)on2)cc1	82.7	·

Assay outcomes: PubChem, ICCB-Longwood Screening Facility, Harvard Medical School
